This passage reports outcome and AC50 results from PubChem BioAssay (EPA / NIEHS).

Several values for one entry are separate records, joined by “and”; a condition that tells them apart may be missing. Identical values can stand only once. Records with an inconclusive call do not appear. Where a structure was tested more than once in an assay, its records may differ in their call. Activity calls are given as the source filed them. Rule for the calls: active = hit-call score of the fitted dose curve at least 0.9, where 1 is the maximum; inconclusive = response in the unintended direction; inactive = score below 0.9.

human Thyroid Receptor alpha (THRa1), THRA (gene 7067), sequence (P10827 whole entry, looked up): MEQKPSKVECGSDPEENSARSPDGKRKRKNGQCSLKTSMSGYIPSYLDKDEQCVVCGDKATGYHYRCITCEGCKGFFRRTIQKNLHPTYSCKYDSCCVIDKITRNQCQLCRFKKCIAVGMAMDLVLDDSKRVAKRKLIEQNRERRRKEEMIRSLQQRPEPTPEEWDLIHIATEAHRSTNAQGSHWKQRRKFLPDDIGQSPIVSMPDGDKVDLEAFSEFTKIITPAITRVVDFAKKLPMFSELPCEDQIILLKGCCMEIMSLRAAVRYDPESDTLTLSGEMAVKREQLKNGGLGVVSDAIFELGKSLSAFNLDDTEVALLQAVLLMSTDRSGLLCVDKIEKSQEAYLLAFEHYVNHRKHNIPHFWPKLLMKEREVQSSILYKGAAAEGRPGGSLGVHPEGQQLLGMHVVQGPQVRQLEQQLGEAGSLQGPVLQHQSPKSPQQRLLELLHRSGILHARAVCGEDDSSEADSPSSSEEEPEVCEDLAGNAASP

The target of this test is human Thyroid Receptor alpha (THRa1), THRA (gene 7067) (UniProt P10827). Briefly: ATG_THRa1_TRANS: Attagene TRANS-FACTORIAL HepG2 Assay for human Thyroid Receptor alpha (THRa1) (AID 2283014). On the procedure:
ATG_TRANS is a cell-based, multiplexed-readout assay that uses HepG2, a human liver cell line, with measurements taken at 24 hours after chemical dosing in a 24-well plate.ATG_THRa1_TRANS is one of 30 assay component(s) measured or calculated from the ATG_TRANS assay. It is designed to make measurements of mRNA induction, a form of inducible reporter, as detected with fluorescence intensity signals by Reverse transcription polymerase chain reaction (RT-PCR) and Capillary electrophoresis technology.Data from the assay component ATG_THRa1_TRANS was analyzed into 1 assay endpoint. This assay endpoint, ATG_THRa1_TRANS, was analyzed in the positive analysis fitting direction relative to DMSO as the negative control and baseline of activity. Using a type of inducible reporter, measures of mRNA for gain-of-signal activity can be used to understand the reporter gene at the transcription factor-level as they relate to the gene THRA. Furthermore, this assay endpoint can be referred to as a primary readout, because this assay has produced multiple assay endpoints where this one serves a reporter gene function. To generalize the intended target to other relatable targets, this assay endpoint is annotated to the nuclear receptor intended target family, where the subfamily is non-steroidal.
Human liver HepG2 cells are transiently transfected with multiple reporter transcription units (MRTUs) in 6-well plates using FuGene 6 reagent (Roche; 3 ml FuGene/1 mg DNA). The MRTU constructs are regulated by a cis-regulating element (promoter). […] A major difference between the CIS and TRANS system is that in CIS activities of endogenous TFs are measured, whereas the TRANS assay evaluates changes in activities of exogenous, chimeric NR-Gal4 proteins. […] At the end of 24 hour incubation, total RNA was isolated using TriZol reagent (Invitrogen). The isolated RNA is then reverse-transcribed using oligo(dT) primer and Mo-MLV reverse transcriptase (Invitrogen) with DNAse I (Ambion) treatment for 30 min. The one-tenth of the produced cDNA was amplified by PCR using Taq DNA polymerase (Invitrogen) and two reporter sequence-specific primers. The PCR products were fluorescently labeled by primer extension with 6-arboxyfluorescein (6-FAM) 5'-labeled reporter sequence-specific primer (2 min at 95 C, 20 s at 68 C and 10 min at 72 C) and these products were digested with 5U of HpaI (New England Biolabs) for 2h at 37 C. The fragments were purified using Qiaquick PCR columns (Qiagen), analyzed on an ABI 3130xL genetic analyzer (Applied Biosystems) with peak positions identified by using a set of X-rhodamine (ROX)-labeled MapMarker1000 molecular weight standards (BioVentures). The raw capillary electrophoresis data was processed using Attagraph software (Attagene).
As for `COP(=S)(OC)Oc1ccc(Sc2ccc(OP(=S)(OC)OC)cc2)cc1`, the result was inactive.
Usually AC50 stands for the concentration giving half of the maximal activity seen. As for `CCC(C)(C)c1ccc(O)c(C(C)(C)CC)c1`, the AC50 is 45.8 µM (active).
For the molecule `O=CC=O`, the molecule was called inactive.
Same read-out and setting: as for `Cc1ccccc1N`, the entry is “inactive”.
For `c1ccc(N=NNc2ccccc2)cc1`, the AC50 is 134 µM (active).
`COS(=O)(=O)c1ccc(C)cc1`: the call was inactive.
Same read-out and setting: as for `CN(C)P(=O)(N(C)C)N(C)C`, the entry is “inactive”; as for `C(=NC1CCCCC1)=NC1CCCCC1`, “inactive”.
For `O=C1C2(Cl)C3(Cl)C4(Cl)C(Cl)(Cl)C5(Cl)C3(Cl)C1(Cl)C5(Cl)C24Cl` (stereo not given), the call was inactive; the AC50 was 4.37 µM (active) and 56.4 µM (active).
In the case of `CC(C)C1CCC(Cc2ccc(Cl)cc2)C1(O)Cn1cncn1` (stereo not given), the outcome was inactive.
Same read-out and setting: as for `C[C@@H]1C[C@@H]([C@H](O)CC2CC(=O)NC(=O)C2)C(=O)[C@@H](C)C1`, the entry is “inactive”.
On the same count and under the same terms, as for `O=[N+]([O-])c1c(Cl)c(Cl)cc(Cl)c1Cl`, the entry is “inactive”; as for `COc1cc(-c2ccc(N)c(OC)c2)ccc1N`, “inactive”.
The same measure, in the same setting: with `CNC(=O)O/N=C/C(C)(C)S(C)=O` (stereo not given) the entry was “inactive”; with `COc1ccc(C=O)cc1OC`, “inactive”.
As to `Cc1ccccc1C(=O)Nc1cccc(OC(C)C)c1`, the result was inactive.
Take `Cl/C=C/Cl`: the outcome was inactive.
On the same count and under the same terms, with `Oc1ccc(-c2ccccc2)cc1` the entry was “inactive”.
Same read-out and setting: as for `C=CC#N`, the entry is “inactive”.
Still for that read-out and setting: as for `CCc1ccccc1C`, the entry is “inactive”.
For `CCOP(=S)(OCC)SCSP(=S)(OCC)OCC`, the outcome was inactive.
As to `CCOC(=O)CP(=O)(OCC)OCC`, the call was inactive.
With `Cc1ccc(N)cc1Cl`, the result was inactive.
The same measure, in the same setting: with `CC(=[OH+])/C=C(/C)[O-].CC(=[OH+])/C=C(/C)[O-].CC(=[OH+])/C=C(/C)[O-].[Al]` the entry was “inactive”.
With `BrCCBr`, the result was inactive.
Same read-out and setting: with `COP(=S)(OC)Oc1ccc(S(=O)(=O)N(C)C)cc1` the entry was “inactive”; with `NC(=O)O`, “inactive”.
The same measure, in the same setting: with `Clc1nc(Cl)nc(Cl)n1` the entry was “inactive”; with `CCC(=O)C(CC(C)N(C)C)(c1ccccc1)c1ccccc1` (stereo not given), “inactive”.
For the molecule `CC(C)(C)c1cc(O)ccc1O`, the outcome was inactive.
`CCC(C)c1cccc(C(C)CC)c1O` (stereo not given): the outcome was inactive.
The same measure, in the same setting: with `O=C(O)C(Cl)(Cl)Cl` the entry was “inactive”; with `CCC[CH2][Sn]([Cl])([Cl])[Cl]`, “inactive”; with `CC(C)(c1ccccc1)c1ccc(O)c(C(C)(C)c2ccccc2)c1`, “inactive”.
Still for that read-out and setting: as for `ClCc1cccnc1`, the entry is “inactive”; as for `CCC1(c2ccc(N)cc2)CCC(=O)NC1=O` (stereo not given), “inactive”; as for `CN(CCCC(=O)c1cccnc1)N=O`, “inactive”.
On the same count and under the same terms, with `ClCc1ccccn1` the entry was “inactive”; with `NNC(=S)NN`, “inactive”.
